Source: PubChem BioAssay (National Center for Advancing Translational Sciences (NCATS))
IL2 activator: activators of IL-2; IL-2 activation reporter assay, cell-based qHTS; stimulated with anti-CD3/CD4/CD28 beads; in transgenic mouse T cells; activation, % (series mostly up to about 46 µM); actives 0.065% (n = 360,000); AID 652025; in the data active = activation above about 50%; inconclusive = mostly about 30% to 49%; note: 0% is about no effect
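Quantitative HTS in unstimulated transgenic mouse T cells, with memory T cells as non-tolerant control and PMA/ionomycin as tolerance-bypass control. Compound pretreatment lasted 60 minutes before 18 h bead stimulation; EGFP/DsRed fluorescence read.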
A549 viability: counter-screen for Nrf2 inhibitors: cytotoxicity in A549 cells | actives 0.16% (n = 390,000) | A549 ARE-Fluc cells, CellTiter-Fluor viability, 18-24 h | Potency, µM (top dose mostly 46 µM), inactives show at the top dose activity change, negative = cytotoxicity, usual class: inhibitors; note: potency is the fitted concentration of half-maximal effect; % is set by controls: 0 for no effect and ±100 for the full control effect
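Cytotoxicity counterscreen: CellTiter-Fluor fluorescence was measured in A549 ARE_Fluc cells after 18-24 h of compound exposure in a concentration series. The subsequent BugLite luminescent read reports ARE-luciferase activity.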
Nrf2 inh: blocks Nrf2 signaling. A549 ARE-Fluc reporter, luciferase luminescence, 18-24 h. Potency, µM (top dose mostly 46 µM), without a hit: top-dose activity change, negative = inhibition, actives largely listed as inhibitors. actives 2.1% (n = 360,000). AID 504444; note: potency is the fitted concentration of half-maximal effect; % is set by controls: 0 for no effect and ±100 for the full control effect; nearly all actives have a fitted effect of over 60% in size
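A549 ARE_Fluc cells (5000/well, 5% FBS OPTI-MEM) pre-incubated 2 h, then treated with compounds 18-24 h at 37C/5% CO2 in concentration-response. CellTiter-Fluor viability read first; BugLite luciferase luminescence after 15 min at room temperature gives Nrf2 activity.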
Nrf2 activator: activates Nrf2 signaling; AREc32 ARE-luciferase reporter (MCF7-derived line), luminescence, 24 h; Potency, µM (titrated, usually from 46.1 µM), inactives show at the highest dose activation, actives largely listed as activators; actives 0.31% (n = 410,000); note: potency is the fitted concentration of half-maximal effect; % of control where 0% means no effect; nearly all actives have a fitted effect of over 65% in size
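AREc32 cells carrying an ARE-driven firefly luciferase reporter were seeded at 1000 cells/well in OPTI-MEM with 5% FBS, then exposed to compound for 24 hr at 37 deg C. Luminescence was read with Steady-Glo after 30 min at RT.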
The depositor's hits bear a star; ? = inconclusive; · = no result shown; [ ] = dose if it differs, or a comment. In the library only some 2.3% were active in any assay of this set; here they are far more common. Unless noted, calls come from the whole dose curve; as a rule, active = well fitted curve in the direction sought with a large enough effect; inconclusive = small, poorly fitted or top-dose-only effect, or another doubt; inactive = no such curve, though single readings can be large; an effect the other way counts as inactive or inconclusive.

SMILES	IL2 activator	A549 viability	Nrf2 inh	Nrf2 activator
CC(=O)N1CCN(C(=O)CN2C(=O)NC(C)(c3ccc4ccccc4c3)C2=O)CC1 (configuration not stated)	-2	6%	-10%	0%
COc1ccccc1NS(=O)(=O)c1ccc(NC(=O)c2ccccn2)cc1	-4	-13%	21µM*	2%
Cc1ccc(C(=O)c2oc3ccccc3c2NC(=O)c2cc(-c3ccccc3O)n[nH]2)cc1	-1	-1%	?	4%
Cn1cc([N+](=O)[O-])c(C(=O)Nc2ccc3nc(-c4ccccc4)[nH]c3c2)n1	1	-1%	?	25µM*
Cc1ccc(S(=O)(=O)Nc2ccc3nc(C)sc3c2)cc1	-1	-5%	15µM*	3%
Cn1c(=O)c2c(nc(NCCCO)n2C/C=C/c2ccccc2)n(C)c1=O	-2	-3%	·	3%
CCOC(=O)C1=C(c2ccccc2)NC(SCC(=O)Nc2cccc(C)c2)=C(C#N)C1c1ccco1 (configuration not stated)	-3	13µM*	?	1%
Cc1ccc(Nc2c([N+](=O)[O-])c(=O)oc3ccccc23)cc1	-3	?	18µM*	?
CC(=O)c1ccc(OCC(=O)Nc2cccc(S(=O)(=O)N3CCCC3)c2)cc1	0	5%	16µM*	4%
O=C(/C=C/c1ccc(Cl)cc1Cl)Nc1cccc(S(=O)(=O)NC2=NCCC2)c1	-1	-7%	?	16%
Oc1ccc2c(c1)oc1cc(O)ccc12	-2	-6%[1.84 µM]	?	13µM*
CN(CC(=O)Nc1ccc(F)c(F)c1F)C(=O)/C=C/c1ccc(Cl)cc1	0	3%	-16%	0%[9.22 µM]
COCCCNC(=O)CCCn1c(=O)c2cccn2c2ccccc21	·	3%	-12%	-1%
Cc1cccc(C(=O)OCC(=O)c2c(N)n(CC(C)C)c(=O)n(C)c2=O)c1O	-7	-15%	18µM*	0%
COc1cc(NC2CCCCC2O)c2nc(-c3ccc(Cl)cc3)ccc2c1 (configuration not stated)	-5	9.2µM*	?	-3%
O=C(CN1c2ccccc2Sc2ccccc21)NNC(=O)Nc1ccc(Cl)cc1	-1	?	18µM*	8%
COc1c(C)oc2cc(O)ccc2c1=O	-2	10%	-10%	0%
COc1cccc(NC(=O)c2cccc(N3C(=O)C4C5C=CC(C5)C4C3=O)c2)c1 (configuration not stated)	0	?	18µM*	0%
CCN1/C(=C/c2cc[n+](CCCS(=O)(=O)[O-])c3ccccc23)Sc2ccccc21	226*	-22%	1%	0%
CC(C)OC(=O)c1cccc2c1C(=O)c1ccccc1-2	-2	13%	22%	11µM*
O=C(COC(=O)c1cc([N+](=O)[O-])ccc1NCCO)c1ccc(Cl)cc1	-1	0%	2%	0%
COc1ccc(-c2cc3nc(C)cc(C)n3n2)cc1	1	-5%	?	26%
O=C(CCCl)Nc1cccc2cccnc12	·	-12%	1%	·
CCc1ccc(-c2nnn(CCC(=O)OC)n2)cc1	-3	1%	3.3µM*	-2%
CCN(CC)c1ccc2nc3c(=O)n(C)c(=O)n(C)c3nc2c1	·	-13%	-6%	5%
SMILES	IL2 activator	A549 viability	Nrf2 inh	Nrf2 activator
Cc1cc(C)nc(NC(=O)/C=C/c2ccccc2Cl)c1	2	-2%	5%	?
Clc1ccc(-c2nnc(CSc3nnc(-c4cccs4)n3Cc3ccccc3)o2)cc1	-5	-11%	21µM*	7%
COc1cc(OC)c(OC)cc1/C=C/c1ccnc2ccccc12	0	-17%	-12%	5%
COc1ccccc1N1CCN(C2CCCC(C)C2)CC1 (configuration not stated)	-1	-7%	1%	-1%
CC(=O)Nc1ccc(S(=O)(=O)N2CCN(S(=O)(=O)c3c(F)cccc3F)CC2)cc1	·	8%	3%	·
Cc1nc(-c2ccc([S+](=O)([O-])N3CCN([S+](=O)([O-])c4c(F)cccc4F)CC3)s2)cs1	·	0%	4%	·
Cc1cc(C)n(-c2ccc(C(=O)Nc3ccc(S(=O)(=O)NCc4ccco4)cc3)cc2)n1	-2	?	26µM*	-2%
COc1ccc(Cl)cc1NC(=O)CN(C)C(=O)CCC(=O)c1cc(C)sc1C	-1	16µM*	8.2µM*	10%
Cc1ccc(C)c(S(=O)(=O)NCc2ccc(C(=O)NCc3ccco3)cc2)c1	0	-2%	7%	4%
Cc1cccc(-c2noc(-c3cccnc3NCc3ccccc3Cl)n2)c1	·	-10%	?	0%
CC(=O)c1ccc(NC(=O)c2ccc(-c3nc(CSc4ccccc4)c(C)o3)cc2)cc1	·	1%	10µM*	1%
O=C1CCc2cc(S(=O)(=O)Nc3ccc(Cl)cc3)ccc2N1	·	-5%	?	·
CC(=O)Nc1ncc(N=Nc2cccc(C(F)(F)F)c2)s1	0	12µM*	-19%	?
N#CCSc1nccc(/C=C/c2ccccc2)n1	-1	3%	?	11µM*
CCN(CC)C(=O)c1sc2nc(-c3ccccn3)[nH]c(=O)c2c1C	0	3%	-7%	3%
CCc1ccc(-c2nc(NC(=O)c3ccc(OCC(=O)Nc4ccc(F)cc4)c(OC)c3)sc2C)cc1	2	1%	-13%	0%
COc1ccccc1-c1cc(C(=O)Nc2c(C)nn(Cc3ccc(Cl)cc3)c2C)no1	·	?	18µM*	0%
Cc1ccc(C(=O)NCC(=O)OCC(=O)c2ccc3ccccc3c2)cc1	·	21%	5%	·
Cc1ccc(CNc2ncnc3c2nnn3C)cc1	·	1%	·	-1%
COc1ccc(/C=N/Nc2nc(C)cc(-c3ccccc3)n2)cc1OC	-1	-7%	23µM*	0%
COc1cccc(NC(CNS(=O)(=O)c2ccc(Cl)cc2)c2ccccc2)c1 (configuration not stated)	·	?	?	-3%
O=S(=O)(c1ccc(Cl)c(NC(=S)N/N=C/c2ccc(O)cc2)c1)N1CCOCC1	0	-23%	16µM*	-3%
S=C(NN=C(c1ccccc1)c1ccccn1)N(Cc1ccccn1)Cc1ccccn1	1	12µM*	?	3%
O=C(Nc1ccc([N+](=O)[O-])cc1NC(=O)c1ccccc1)c1ccccc1	-1	0%	-5%	-2%
O=[S+]([O-])(c1ccc2c(c1)OCCO2)N1CCN([S+](=O)([O-])c2c(F)cc(O)cc2F)CC1	·	0%	17%	·
O=S(=O)(Nc1ccccc1Br)c1cccc2cccnc12	0	·	·	-1%
Cc1cc(OCC(=O)Nc2ccncc2)ccc1Cl	0	-7%	?	-1%
